Experimental data as given in PubChem BioAssay (Tox21).
Results filed as inconclusive are left out. Activity calls are given as the source filed them. Unless noted, the call rests on the fitted dose curve; in most records, active means well fitted curve in the direction sought with a large enough effect in the repeat runs; inconclusive means weak or mixed curves; inactive means no such curve, though single readings can be large; an effect the other way counts as inactive or inconclusive.

Experiments:
[1] = A CellTox Green Cytotoxicity Assay to monitor cytotoxicity in HepG2 cells - 8 hour (AID 1224890); further: nearly all actives have a fitted effect of over 45% in size
In short: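 Cells and non-lytic dye reagent are dispensed together (600 HepG2 cells/well) and incubated 5 h before DMSO compound transfer. Kinetic fluorescence is then recorded in the same wells during 40 h at 37 C.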

[2] = qHTS assay to identify small molecule antagonists of the estrogen receptor alpha (ER-alpha) signaling pathway using the BG1 cell line in the presence of 0.1 nM 17-beta-estradiol - cell viability counter screen (AID 1259241); further: nearly all actives have a fitted effect of over 40% in size
In short: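 Estradiol-stimulated (0.1 nM) VM7Luc4E2 cells exposed to compounds 22 hr; viability measured by fluorescence of cleaved CellTiter-Fluor substrate after 30 min.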

[3] = qHTS assay to identify small molecule antagonists of the androgen receptor (AR) signaling pathway using the MDA cell line in the presence of 0.5 nM R1881 - cell viability counter screen (AID 1259242); further: nearly all actives have a fitted effect of over 45% in size
In short: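 Steps: plate MDA-kb2 cells, rest 5 hr at 37C without CO2; pin in compounds in DMSO; add R1881 to 0.5 nM final; incubate 16 hr; add CellTiter-Fluor, 30 min; read fluorescence.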

[4] = biological target: Estrogen receptor (Homo sapiens) (UniProt P03372); assay: qHTS assay to identify small molecule antagonists of the estrogen receptor alpha (ER-alpha) signaling pathway using the BG1 cell line in the presence of 0.1 nM 17-beta-estradiol (AID 1259244); further: nearly all actives have a fitted effect of over 50% in size; further: potency means the concentration at half of the fitted maximal effect
Chain of Estrogen receptor (Homo sapiens) (P03372 whole entry, looked up): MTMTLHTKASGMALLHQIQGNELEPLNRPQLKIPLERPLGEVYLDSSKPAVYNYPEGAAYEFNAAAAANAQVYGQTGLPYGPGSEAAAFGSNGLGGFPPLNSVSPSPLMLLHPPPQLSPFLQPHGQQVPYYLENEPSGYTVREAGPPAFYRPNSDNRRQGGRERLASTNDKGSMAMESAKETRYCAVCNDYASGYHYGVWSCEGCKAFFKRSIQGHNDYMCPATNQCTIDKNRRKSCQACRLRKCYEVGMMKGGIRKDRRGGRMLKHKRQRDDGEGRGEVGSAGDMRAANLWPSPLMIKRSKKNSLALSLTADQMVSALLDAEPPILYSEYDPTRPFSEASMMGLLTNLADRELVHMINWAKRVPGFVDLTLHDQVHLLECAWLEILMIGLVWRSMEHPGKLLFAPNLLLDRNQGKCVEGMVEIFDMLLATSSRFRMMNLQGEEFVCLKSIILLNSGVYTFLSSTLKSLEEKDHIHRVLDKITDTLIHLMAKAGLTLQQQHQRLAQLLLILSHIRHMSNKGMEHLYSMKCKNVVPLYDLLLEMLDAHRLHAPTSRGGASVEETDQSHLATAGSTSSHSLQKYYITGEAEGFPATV
In short: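 Antagonist mode: compounds in DMSO are pinned onto VM7Luc4E2 reporter cells, 0.1 nM final 17beta-estradiol is added, and after 22 h at 37C luciferase luminescence is measured with ONE-Glo.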

[5] = qHTS assay to identify small molecule HDAC inhibitors (AID 1259364);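 further: wild-type HCT-116 cells with endogenous class I/II HDAC activity; top concentration of the series differs between compounds; nearly all actives have a fitted effect of over 45% in size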
In short: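 Cells (HCT-116, wild type) are seeded at 1,500 per well, incubated overnight, treated with compound in DMSO for 2 hr, then developed with HDAC-Glo I/II reagent for 30 min at room temperature.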

[6] = qHTS assay to identify small molecule HDAC inhibitors - cell viability counter screen (AID 1259365); further: series mostly up to about 92 µM; nearly all actives have a fitted effect of over 50% in size
In short: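 After overnight seeding at 1,500 cells per well, wild-type HCT-116 cultures took up compounds in DMSO for 2hr at 37 C. Viable cell content came from luminescence with CellTiter-Glo.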

[7] = qHTS assay to identify small molecule antagonists of the sonic hedgehog signaling (Shh) pathway - cell viability counter screen (AID 1259367); further: nearly all actives have a fitted effect of over 55% in size
In short: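 Viability was read by CellTiter-Fluor fluorescence in the same wells, reagent added 23 hr into compound treatment and incubated 1 hr at 37C. The 3T3 Gli1-Luc reporter cells (2,000/well) received conditioned medium after compound and ran 24 hr.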

[8] = qHTS assay to identify small molecule agonists of the sonic hedgehog signaling (Shh) pathway (AID 1259368; calls by dose curve;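 further: NIH/3T3-derived 3T3Gli1-Luc cells carrying a stable Gli1-driven firefly luciferase reporter; series mostly up to about 92 µM; nearly all actives have a fitted effect of over 15% in size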)
In short: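 Cells of a mouse NIH/3T3 clone stably expressing luciferase under the Gli1 transcriptional response element are exposed to test chemicals for 24 hr at 37 C. Pathway activation is detected as a rise in luminescence.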

[9] = qHTS assay to identify small molecule antagonists of the sonic hedgehog signaling (Shh) pathway (AID 1259369; calls by dose curve; further: nearly all actives have a fitted effect of over 45% in size; further: potency means the concentration at half of the fitted maximal effect)
In short: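 Cells are plated and held 4hr at 37 C, compounds (DMSO) are pinned in, conditioned medium is added to stimulate the pathway, and after 24hr luciferase reagent is added for 30min before luminescence is read.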

[10] = qHTS assay to identify small molecule agonists of the androgen receptor (AR) signaling pathway in the presence of an antagonist - cell viability counter screen (AID 1259379);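 further: MDA-kb2 human breast cancer cells carrying an MMTV luciferase reporter; series mostly up to about 92 µM; nearly all actives have a fitted effect of over 25% in size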
In short: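 Cytotoxicity is assessed by CellTiter-Fluor in MDA-kb2 cells carrying an MMTV-driven luciferase reporter. Cells receive 3.0uM nilutamide plus compounds at 15 concentrations and incubate 16 hr at 37C without CO2 before fluorescence reading.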

[11] = qHTS assay to identify small molecule agonists of the estrogen receptor beta (ER-beta) signaling pathway - cell viability counter screen (AID 1259380); further: nearly all actives have a fitted effect of over 30% in size; further: potency means the concentration at half of the fitted maximal effect
In short: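 Cytotoxicity is measured in parallel with the reporter screen: after 16 hr compound exposure at 37C and a 2 hr LiveBLAzer step, CellTiter-Glo is added to the same ER-beta-UAS-bla HEK293T wells and luminescence read after 30 min.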

[12] = biological target: Androgen receptor (Homo sapiens) (UniProt P10275); assay: qHTS assay to identify small molecule agonists of the androgen receptor (AR) signaling pathway in the presence of an antagonist (AID 1259381; calls by dose curve; further: nearly all actives have a fitted effect of over 15% in size)
Chain of Androgen receptor (Homo sapiens) (P10275 whole entry, looked up): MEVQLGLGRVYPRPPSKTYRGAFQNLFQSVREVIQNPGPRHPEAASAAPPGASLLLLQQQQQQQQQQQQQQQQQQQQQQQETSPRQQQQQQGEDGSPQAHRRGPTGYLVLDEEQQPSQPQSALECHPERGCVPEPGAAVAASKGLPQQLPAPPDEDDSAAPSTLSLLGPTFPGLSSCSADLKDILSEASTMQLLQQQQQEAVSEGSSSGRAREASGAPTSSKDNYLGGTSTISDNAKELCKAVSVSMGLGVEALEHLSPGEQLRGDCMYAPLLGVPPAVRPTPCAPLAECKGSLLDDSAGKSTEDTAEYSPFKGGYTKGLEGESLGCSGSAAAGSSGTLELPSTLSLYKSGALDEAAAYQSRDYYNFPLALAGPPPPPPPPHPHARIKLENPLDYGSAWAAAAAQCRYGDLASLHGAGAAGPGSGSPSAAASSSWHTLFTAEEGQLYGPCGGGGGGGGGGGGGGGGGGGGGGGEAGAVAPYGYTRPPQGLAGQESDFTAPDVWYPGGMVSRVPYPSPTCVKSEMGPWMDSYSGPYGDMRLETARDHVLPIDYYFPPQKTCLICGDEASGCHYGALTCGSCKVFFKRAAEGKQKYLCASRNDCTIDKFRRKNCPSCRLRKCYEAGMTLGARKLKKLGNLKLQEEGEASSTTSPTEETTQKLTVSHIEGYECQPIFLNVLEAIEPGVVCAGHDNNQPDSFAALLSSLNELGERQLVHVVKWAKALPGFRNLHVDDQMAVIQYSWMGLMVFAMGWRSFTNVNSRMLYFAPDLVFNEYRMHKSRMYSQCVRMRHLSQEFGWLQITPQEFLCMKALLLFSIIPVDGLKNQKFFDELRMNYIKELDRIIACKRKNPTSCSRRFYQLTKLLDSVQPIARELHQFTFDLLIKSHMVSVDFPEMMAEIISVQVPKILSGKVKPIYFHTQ
In short: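 Agonist-mode confirmation screen: human MDA-kb2 cells stably expressing luciferase under an MMTV promoter bearing AR and GR response elements, co-treated with 3.0uM nilutamide (final). Luminescence measured after 16hr compound incubation.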

[13] = qHTS assay to identify small molecule antagonists of the estrogen receptor beta (ER-beta) signaling pathway - cell viability counter screen (AID 1259382); further: nearly all actives have a fitted effect of over 55% in size; further: potency means the concentration at half of the fitted maximal effect;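 on activity change, negative = cytotoxicity: HEK293T cells carrying ER-beta-UAS-bla reporter stimulated with estradiol; series mostly up to about 92 µM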
In short: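 Cytotoxicity counter screen multiplexed with the beta-lactamase antagonist assay: GripTite HEK293T ER-beta-bla cells were treated 16 hr with test chemicals in the presence of 1nM 17-beta-estradiol, and viability was measured by CellTiter-Glo.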

[14] = biological target: Estrogen receptor (Homo sapiens) (UniProt P03372); assay: qHTS assay to identify small molecule agonists of the estrogen receptor alpha (ER-alpha) signaling pathway in the presence of an antagonist (AID 1259383; calls by dose curve; further: top concentration of the series differs between compounds; nearly all actives have a fitted effect of over 15% in size)
In short: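 Agonist-mode confirmation in the presence of the ER antagonist ICI-182,780 at 10.0nM final. Breast-derived VM7Luc4E2 reporter cells were exposed to compounds for 22hr, and ERE-driven luciferase was quantified by luminescence.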

[15] = qHTS assay to identify small molecule agonists or antagonists of the thyroid stimulating hormone receptor (TSHR) signaling pathway - wild type cell line counter screen (AID 1259384; calls by dose curve)
In short: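 Counter screen in untransfected Hek293: compounds (15-point titration, triplicate) plus phosphodiesterase inhibitor Ro20-1724 added after 18 h plating; 30 min RT. Intracellular cAMP via competitive d2/cryptate immunoassay, 1 h incubation.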

[16] = qHTS assay to identify small molecule agonists of the sonic hedgehog signaling (Shh) pathway - cell viability counter screen (AID 1259366); further: nearly all actives have a fitted effect of over 50% in size
In short: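 Same-well cytotoxicity read. Gli1-Luc reporter 3T3 cells; compounds 24hr, 37C/5% CO2; CellTiter-Fluor fluorescence.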

[17] = biological target: Estrogen receptor beta (Homo sapiens) (UniProt Q92731); assay: qHTS assay to identify small molecule agonists of the estrogen receptor beta (ER-beta) signaling pathway (AID 1259377; active means well fitted activation curve with a large enough effect in the signal ratio in the repeat runs, not every such curve was filed as active; the % refers to the signal ratio)
Chain of Estrogen receptor beta (Homo sapiens) (Q92731 whole entry, looked up): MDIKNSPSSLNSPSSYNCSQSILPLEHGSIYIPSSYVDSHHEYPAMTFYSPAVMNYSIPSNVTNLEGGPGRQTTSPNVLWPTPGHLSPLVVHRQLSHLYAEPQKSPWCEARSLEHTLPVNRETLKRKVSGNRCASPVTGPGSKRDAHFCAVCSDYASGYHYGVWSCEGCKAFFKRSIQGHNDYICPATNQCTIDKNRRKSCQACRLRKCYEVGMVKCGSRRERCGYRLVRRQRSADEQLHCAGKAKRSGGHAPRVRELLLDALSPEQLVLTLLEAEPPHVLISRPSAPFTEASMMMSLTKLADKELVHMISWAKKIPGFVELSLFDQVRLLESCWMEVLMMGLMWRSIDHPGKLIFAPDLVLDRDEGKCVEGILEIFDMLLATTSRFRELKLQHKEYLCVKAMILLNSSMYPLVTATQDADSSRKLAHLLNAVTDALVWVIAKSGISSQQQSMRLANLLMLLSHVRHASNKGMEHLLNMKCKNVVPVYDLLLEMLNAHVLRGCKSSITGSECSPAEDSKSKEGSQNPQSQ
In short: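 Read-out: beta-lactamase FRET fluorescence. Cell line: ER-beta-UAS-bla HEK293T in 2% charcoal-stripped FBS. Exposure: 16 hr at 37C. Substrate step: 2 h at room temperature.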

[18] = biological target: Estrogen receptor beta (Homo sapiens) (UniProt Q92731); assay: qHTS assay to identify small molecule antagonists of the estrogen receptor beta (ER-beta) signaling pathway (AID 1259378; active means well fitted inhibition curve with a large enough effect in the signal ratio in the repeat runs, not every such curve was filed as active; the % refers to the signal ratio)
In short: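 Antagonist mode: compounds added to beta-lactamase reporter HEK293T ER-beta-UAS cells stimulated with E2 (1nM final), 16 hr at 37C. LiveBLAzer B/G FRET substrate, 2 hours room temperature, fluorescence read-out.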
On the % scale 0 is the no-effect control and ±100 the full control effect.

CCOC(=O)N1CCC(Nc2ccc(Cl)cc2N)CC1
inactive: Potency [1] | Potency [2] | Potency [3] | Potency [4] | Potency [5] | Potency [6] | Potency [7] | Potency [8] | Potency [10] | Potency [11] | Potency [12] | Potency [13] | Potency [14] | Potency [15]
active: Potency [9] 2.98 µM

Cc1cccc2sc(N)nc12
inactive: Potency [1] | Potency [2] | Potency [3] | Potency [4] | Potency [5] | Potency [6] | Potency [16] | Potency [7] | Potency [8] | Potency [9] | Potency [17] | Potency [18] | Potency [10] | Potency [11] | Potency [13] | Potency [14] | Potency [15]

COc1cc(S(=O)(=O)Nc2ccccc2)c(OC)cc1N
inactive: Potency [1] | Potency [2] | Potency [3] | Potency [4] | Potency [5] | Potency [6] | Potency [16] | Potency [7] | Potency [8] | Potency [9] | Potency [17] | Potency [18] | Potency [10] | Potency [13] | Potency [14] | Potency [15]

c1ccc2sc(SSc3nc4ccccc4s3)nc2c1
inactive: cytotoxicity increase [1] 0.594% [at 15.8 µM] | activity change, negative = cytotoxicity [2] 8.69% [at 19 µM] | viability change, negative = cytotoxic [3] 8.85% [at 19 µM] | activity change, negative = inhibition [4] 1.45% [at 19 µM] | activity change, negative = inhibition [5] -21.4% [at 19 µM] | activity change, negative = cytotoxicity [6] 0.0537% [at 19 µM] | viability change, negative = cytotoxic [16] 21.7% [at 19 µM] | viability change, negative = cytotoxic [7] 7.43% [at 19 µM] | activity change [8] 1.97% [at 18.9 µM, active compounds read high] | activity change, negative = inhibition [9] 7.11% [at 19 µM] | activity change, negative = cytotoxicity [10] 5.77% [at 19 µM] | activity change, negative = cytotoxicity [11] -1.6% [at 19 µM] | activity change, negative = cytotoxicity [13] -0.0017% [at 19 µM] | activation [14] 2.07% [at 19 µM] | cAMP activity change [15] 2.9% [at 18.9 µM, active compounds read high]

CCCCCCCCCCCC(=O)OCC(O)CO (stereo unspecified)
inactive: Potency [1] | Potency [2] | Potency [3] | Potency [4] | Potency [5] | Potency [6] | Potency [16] | Potency [7] | Potency [8] | Potency [9] | Potency [17] | Potency [10] | Potency [14]

CCCCCCCCCCCSCC(=O)O
inactive: Potency [1] | Potency [2] | Potency [3] | Potency [5] | Potency [6] | Potency [16] | Potency [7] | Potency [8] | Potency [10] | Potency [14] | Potency [15]
active: Potency [4] 54.5 µM | Potency [11] 27.3 µM | Potency [13] 24.3 µM

SCCc1cnccn1
inactive: Potency [1] | Potency [2] | Potency [3] | Potency [4] | Potency [6] | Potency [16] | Potency [7] | Potency [8] | Potency [9] | Potency [17] | Potency [18] | Potency [10] | Potency [13] | Potency [14] | Potency [15]

CCN(CC)CCOc1ccccc1C(=O)CCc1ccccc1
active: Potency [11] 21.1 µM
inactive: Potency [1] | Potency [2] | Potency [3] | Potency [4] | Potency [5] | Potency [6] | Potency [16] | Potency [7] | Potency [8] | Potency [17] | Potency [18] | Potency [10] | Potency [14]

COc1ccc(CCN(C)CCCN2CCc3cc(OC)c(OC)cc3CC2=O)cc1OC
inactive: Potency [1] | Potency [2] | Potency [3] | Potency [4] | Potency [5] | Potency [6] | Potency [7] | Potency [8] | Potency [10] | Potency [11] | Potency [13] | Potency [14]
